This is a sample that favours compounds with a hit; in the whole collection about 9.2% have one here.
ELG1 genotoxic – qHTS screen for small molecules that induce genotoxicity in human embryonic kidney (HEK293T) cells expressing luciferase-tagged ELG1. HEK293T ELG1-luciferase reporter, luminescence, 16 h. 1.3% of 330,000 active. AID 504466, 2011. Potency, µM (doses to about 46 µM), hits mostly activators; note: nearly all actives have a fitted effect of over 60% in size
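16 hr compound incubation (37 °C, 5% CO2) of HEK293T cells carrying luciferase-tagged ELG1; luciferase then measured by ONE-Glo luminescence after 30 min at RT.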
FLuc modulator – qHTS profiling assay for firefly luciferase inhibitor/activator using purifed enzyme and Km concentrations of substrates (counterscreen for miR-21 project). Luciferin 4-monooxygenase (Photinus pyralis), P08659. purified FLuc, Km substrates, luminescence inhibition. Potency, µM (top dose mostly 57.5 µM), usual class: inhibitors. 6.9% of 360,000 active. AID 588342, 2011; note: nearly all actives have a fitted effect of over 55% in size
Target sequence (P08659 whole entry, looked up): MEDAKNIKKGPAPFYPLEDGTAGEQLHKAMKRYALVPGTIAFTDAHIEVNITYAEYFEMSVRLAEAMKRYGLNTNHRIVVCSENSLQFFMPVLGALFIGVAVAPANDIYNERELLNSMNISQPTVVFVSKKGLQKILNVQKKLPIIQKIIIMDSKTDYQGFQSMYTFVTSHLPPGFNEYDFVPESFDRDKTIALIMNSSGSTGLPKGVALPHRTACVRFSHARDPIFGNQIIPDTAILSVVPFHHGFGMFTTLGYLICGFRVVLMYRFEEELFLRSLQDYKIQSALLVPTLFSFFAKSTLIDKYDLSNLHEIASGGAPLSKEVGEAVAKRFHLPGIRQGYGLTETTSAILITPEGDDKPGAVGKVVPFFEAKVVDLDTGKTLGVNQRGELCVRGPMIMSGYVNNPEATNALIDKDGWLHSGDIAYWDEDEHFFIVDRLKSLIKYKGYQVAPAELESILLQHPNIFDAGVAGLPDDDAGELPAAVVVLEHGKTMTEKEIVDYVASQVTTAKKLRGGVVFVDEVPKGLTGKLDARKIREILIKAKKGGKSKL
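Purified P. pyralis luciferase (10nM final) with 10uM D-luciferin and 10uM ATP (Km levels) in 50mM Tris acetate pH 7.5, 10mM Mg acetate, 0.01% Tween-20, 0.05% BSA; qHTS 6-point titration, ~60 µM downward; luminescence read.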
Rab9 prom act – qHTS Assay for Rab9 Promoter Activators | Huh7 Rab9 promoter-luciferase reporter, luminescence, 24 h | Potency, µM (series often up to 9.22 µM), actives largely listed as activators | 2.8% of 320,000 active; note: nearly all actives have a fitted effect of over 60% in size
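Cells were plated at 1500 per well in reduced-serum medium with 10% FBS and left 2 h. Compound in DMSO was then added for 24 h at 37 °C. Reporter signal was read by luminescence after 10 min with luciferase detection reagent.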
ELG1 DNA repair – qHTS screen for small molecules that inhibit ELG1-dependent DNA repair in human embryonic kidney (HEK293T) cells expressing luciferase-tagged ELG1. Potency, µM (series often up to 46.1 µM), usual class: inhibitors. 2.3% of 330,000 active. HEK293T ELG1-luciferase reporter, luminescence, 16 h; DNA damage induced by 5-fluorouridine. AID 504467, 2011; note: nearly all actives have a fitted effect of over 55% in size
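DMSO vehicle served as the neutral condition. Each well held 2,000 cells given 5-fluorouridine plus compound; after 16 hr at 37 °C/5% CO2, ONE-Glo was added and luciferase measured 30 min later.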
NPC1 promoter act – qHTS Assay for NPC1 Promoter Activators; Huh7 NPC1 promoter luciferase reporter, 24 h; Potency, µM (highest dose often 9.22 µM), usual class: activators; 2.4% of 320,000 active; note: nearly all actives have a fitted effect of over 60% in size
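In 1536-well qHTS, Huh7 cells harboring an NPC1 promoter–luciferase construct received compound for 24 h; activation was quantified by luminescence following luciferase reagent addition.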
SMN2 splice up – qHTS Assay for Enhancers of SMN2 Splice Variant Expression. HEK293 SMN2-luciferase splicing reporter, luminescence, 30-36 h. Potency, µM (highest dose often 46.1 µM), actives largely listed as activators. 2.8% of 210,000 active; note: nearly all actives have a fitted effect of over 55% in size
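qHTS luciferase splicing reporter: luminescence rises when SMN2 exon 7 is included in transfected HEK293 cells. Compound exposure lasted 30-36 h at 37C, with 4.5 mM final sodium butyrate as control, followed by a ONE-Glo read.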
Numbers stand for hits; n = inactive; u = inconclusive; x = no result shown; [ ] = remark or other dose. Calls come from the whole dose curve; as a rule, active = well fitted curve in the direction sought with a large enough effect; inconclusive = small, poorly fitted or top-dose-only effect, or another doubt; inactive = no such curve, though single readings can be large; an effect the other way counts as inactive or inconclusive.

SMILES | ELG1 genotoxic | FLuc modulator | Rab9 prom act | ELG1 DNA repair | NPC1 promoter act | SMN2 splice up
COc1ccc(N2CC(NC(=O)c3cc4ccccc4o3)CC2=O)cc1 (stereo unspecified) | x | n | x | x | x | x
Cc1cc(C)nc(NC(=O)NC(=O)c2ccccc2)n1 | n | n | n | n | n | x
O=C(O)CCCCCCCCCCCNC(=O)NC12CC3CC(CC(C3)C1)C2 | n | n | n | u | n | x
COc1cccc(NC(=O)COc2ccc(C)cc2)c1 | u | 12µM | n | u | n | n
C=CCOc1ccc(/C=C2\SC(=Nc3cccnc3)NC2=O)cc1 | n | 7.6µM | n | u | n | x
COc1ccc(OCC(=O)N/N=C/c2cccn2-c2cccc(C(=O)O)c2)cc1 | n | 13µM | n | n | n | x
CCc1ccc(CNc2ccc3c(c2)ncn3CC)cc1 | u | 11µM | 2.5µM | u | 2.5µM | x
O=C(CSc1ccccc1)Nc1ccc(-c2nc3ccccc3[nH]2)cc1 | u | u | 3.2µM | u | 2.2µM | 8.9µM
CCn1c(=S)[nH]c2sc3c(c2c1=O)CCCC3 | n | u | n | n | n | x
O=C(CSc1cn(CCNC(=O)c2c(F)cccc2F)c2ccccc12)Nc1ccccc1F | x | n | x | x | x | n
Cc1ccc(NC(=O)CCNS(=O)(=O)c2ccc3[nH]c(=O)oc3c2)c(Cl)c1 | n[9.26 µM] | n | n | n | n | x
c1cnc(SCCOc2ccc3c(c2)CCC3)nc1 | 4.61µM | 1.69µM | 1.58µM | u | 2.82µM | 12.6µM
O=C(O)c1ccc(CSc2nc3ccc(NC(=O)c4ccccc4C(=O)O)cc3s2)cc1 | n | 17µM | n | n | n | n
COc1ccc2c(c1)c1c(c(=O)n(Cc3ccccc3)c(=O)n1CC(=O)NCc1ccccc1Cl)n2C | x | n | x | x | x | n
Cc1[nH]n(-c2ccccc2)c(=O)c1N=Nc1nccs1 | n | 19µM | n | u | n | n
COc1ccc(Nc2nc(C)c3ccccc3n2)cc1 | u | n[2.3 µM] | 2.5µM | u | u | 35µM
Cc1ccc(OCCSc2nc3ccccc3n2CC(=O)N2CCOCC2)cc1C | x | n | x | x | x | x
CCOC(=O)c1c(NC(=O)CCCOc2ccccc2C)sc2c1CCC(C)C2 (stereo unspecified) | x | n | x | x | x | n
CC1(C2CC2)NC(=O)N(CC(=O)Nc2ccccc2-c2ccccc2)C1=O (stereo unspecified) | n | n | n | n | n | n
Cc1cccc(N2CCN(CCCNC(=O)c3sc4ncccc4c3-n3cccc3)CC2C)c1 (stereo unspecified) | x | n | x | x | x | x
CN(c1ccc(C(=O)Nc2cccc(O)c2)cc1)S(=O)(=O)c1ccccc1 | n | n | n | u | n | x
CN1CCS/C1=C/C=C1/SC(=S)N(Cc2ccccc2)C1=O | u | u | u | u | n | n
O=C(CSc1nc(-c2ccccc2)nc2ccccc12)Nc1cccc(C(=O)O)c1 | n | 19µM | n | n | n | n
O=C(Cc1ccccc1)Nc1ccc(NC(=S)NC(=O)c2ccccc2)cc1 | n | n | n | n | n | x
CCCCc1nc2c(c3c1C[C@H](C)OC3)CN(S(=O)(=O)c1ccc(NC(C)=O)cc1)CC2 | x | x | x | x | x | n[9.22 µM]
SMILES | ELG1 genotoxic | FLuc modulator | Rab9 prom act | ELG1 DNA repair | NPC1 promoter act | SMN2 splice up
CC(C)(C)S(=O)(=O)/C(C#N)=N/Nc1ccc(C#N)cc1 | n | u | n | 18µM | n | n
O=C1c2ccccc2C(=O)c2[nH]c(=O)[nH]c21 | n | n | n | 7.3µM | n | x
COCCNC(=O)CSc1nc2ccccc2nc1Cc1ccc(C)cc1 | x | n | x | x | x | x
COc1ccc(CNC(=O)CCS(=O)(=O)c2cc3c4c(c2)CCN4C(=O)CC3)cc1OC | x | n | x | x | x | x
CCCc1cc(C(=O)Nc2cccnc2)no1 | u | 15µM | n | u | n | n
COc1ccc(Oc2ncc3nc(C)c(=O)n(C4CC4)c3n2)cc1 | x | x | x | x | x | n
Cc1noc(C)c1COC(=O)c1ccc(-c2nc3ccccc3s2)s1 | 7.3µM | 5.4µM | 3.5µM | u | u | 10µM
COc1ccc(-c2nc3ccccc3s2)cc1NC(C)=O | 16µM | 6.7µM | 2.2µM | u | 2.5µM | 11µM
O=[N+]([O-])c1ccccc1S(=O)(=O)NCC1CCC(CNCC2CCc3ccccc3C2)CC1 (stereo unspecified) | x | x | x | x | x | n
O=C(Nc1cccc(Cl)c1)c1ccc(OC(=S)N2CCOCC2)cc1 | u | 2.69µM | u | u | u | n
Cn1c(SCc2ccccc2)nnc1-c1ccc2c(c1)OCO2 | 18.4µM | u | u | u | u | 22.4µM
Cc1nc2nc(-c3cccs3)cn2nc1C | u | 11µM | 0.5µM | u | 1.4µM | 14µM
COc1ccc(-c2nn(-c3ccccc3)cc2/C=N/NC(=O)c2ccc(Br)o2)cc1 | n | u | n | u | n | n
COc1cccc(NC(=O)Nc2nnc(Cc3ccccc3)s2)c1 | n | n | n | n | n | x
O=C(Nc1nc2ccccc2[nH]1)c1ccc([N+](=O)[O-])cc1 | u | u | 0.56µM | u | 1µM | 2.5µM
COCCN(C(=O)c1ccco1)c1nc(-c2ccccc2)cs1 | n | n | n | n | n | x
NC(=O)COc1ccc2oc(-c3ccccc3)cc(=O)c2c1 | u | 12µM | u | u | u | n
Cc1oc(-c2cccs2)nc1CN1CCC(c2ccccc2)CC1 | n | n | n | n | n | x
Cc1ccccc1Cn1c(-c2ccc(=O)[nH]c2)nc2ccccc21 | n | n | n[1.84 µM] | n | n | x
CCOC(=O)c1c(C)[nH]c(C=Nc2ccc(OC)cc2)c1O | u | 21.3µM | 2.24µM | u | 3.98µM | 11.2µM
CCCCNC(=O)C1CCN(S(=O)(=O)c2cc(Br)cc3c2N(C(=O)CC)CC3)CC1 | x | n | x | x | x | n
COc1ccc(-n2nc(C(=O)NCC(=O)N3CCC(C)CC3)c3ccccc3c2=O)cc1 | n | 2.1µM | u | u | u | x
COc1cccc(C2=CC(c3cccc(OC)c3OC(F)F)n3nnnc3N2)c1 (stereo unspecified) | n | n | n | u | n | n
